Gli-Sufu antag – antagonists of Gli-Sufu signaling; Sufu-KO-LIGHT fibroblasts, Gli luciferase reporter luminescence; inhibition, % at 5 µM; hit rate 0.74% among 340,000; AID 588413;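 active = inhibition above about 55%, limit read from the data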
697 NFkB inh – inhibitors of the PMA/ionomycin-induced NF-kB reporter in 697 B cells; 697 B-cell NF-kB luciferase reporter, 16 h; inhibition, % at 4 µM; hit rate 0.33% among 330,000; AID 435022; in the data active = inhibition above about 35%
SMARCA2 activ – activators of SMARCA2 function; activation, % at 9.1 µM; hit rate 1% among 370,000; MG213 cells, MMTV-luciferase reporter, dexamethasone, overnight; AID 652017; in the data active = activation above about 7.8%
Jurkat NFkB inh – inhibitors of the PMA/ionomycin-induced NF-kB reporter in Jurkat cells | PMA/ionomycin-induced NF-kB luciferase reporter, luminescence | inhibition, % at 4 µM | hit rate 0.53% among 330,000; in the data active = inhibition above about 50%
esBAF inh – SWI/SNF esBAF complex inhibition; AID 602393; reporter increase, % at 12.5 µM; hit rate 2% among 350,000; mouse ES cells, Bmi1-luciferase knock-in reporter, 24 h; 100% = twice the neutral-well signal; in the data active = activation above about 40%;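 note: a rise in the Bmi1 reporter signal indicates esBAF inhibition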
SMARCA2 conf – confirmation of SMARCA2 (BRM) function activators; shares compounds with SMARCA2 activ; MG213 cells, MMTV-luciferase with dexamethasone, luminescence, overnight; MG213 cells expressing E1A, Rb sequestered; DMSO wells 0%, reference activator 100%; activation, % at 9.1 µM; hit rate 30% among 3,500;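 active = activation above its plate's cutoff, the mean activation of tested wells plus 3 SD, cut at about 7.9% in these data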
GAL4-VP16 Luc – activates GAL4-VP16 luciferase, flagging SMARCA2 activator hits; activation, % at 9.1 µM; HEK293 GAL4-VP16 pG5luc reporter, luciferase luminescence; scaled: DMSO wells 0%, SAHA wells 100%; hit rate 41% among 3,500; shares compounds with SMARCA2 activ;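 active = activation above the solvent-only control well mean plus 3 SD, averaged across control plates, cut at about 5.2% in these data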
A number is an active result; – = inactive; ? = inconclusive; · = no result shown; ! = not confirmed by another sample. An excerpt weighted towards active compounds, which were near 3.3% of everything screened.

SMILES	Gli-Sufu antag	697 NFkB inh	SMARCA2 activ	Jurkat NFkB inh	esBAF inh	SMARCA2 conf	GAL4-VP16 Luc
CCN(CC)S(=O)(=O)c1ccc(C(=O)NNC(=O)c2cccs2)cc1	–	–	11	–	·	–	–
COc1ccc(NC(=O)c2ccc(-c3ccc(-c4noc(C)n4)cc3C)cc2)cc1N1CCN(C)CC1	–	–	13	–	–	17	–
Cc1cc(C(=O)NCCc2ccccc2)ccc1[N+](=O)[O-]	–	–	–	–	–	·	·
NC(=S)N/N=C/c1coc2c(ccc3ccccc32)c1=O	–	·	12.8	·	–	–	–
CCC(=O)Nc1cccc(NC(=S)NC(=O)c2ccc(Cl)cc2Cl)c1	–	–	–	–	·	·	·
O=C(NCCc1ccccc1)c1ccc(Cl)c([N+](=O)[O-])c1	–	–	9.9	–	–	–	8.6
CCOc1ccccc1-c1nc(CN2CCN(C(=O)c3ccco3)CC2)c(C)o1	–	–	–	–	–	·	·
CCOC(=O)c1sc(N)c(C(=O)OCC)c1C	–	–	22.5	–	·	–	7.5
Cc1nc2ccc(NC(=O)CCS(=O)(=O)c3ccc(Cl)cc3)cc2s1	–	–	–	–	·	·	·
Cc1c(C(N)=O)sc2nc(-c3ccccc3)cn12	–	–	9.9	–	–	–	13
N#C[C@H]1N[C@H](CO)[C@H]1c1ccc(C#Cc2cccnc2)cc1	·	·	·	·	–	·	·
O=C(N/N=C/c1cccc2ccccc12)c1cccnc1	–	–	9.1	–	–	–	–
COC1CCCN(C(=O)c2ccc3oc(Cc4ccc(Cl)cc4)nc3c2)C1 (configuration not stated)	–	–	–	–	–	·	·
COc1ccc(/C=C2/CCc3ccccc3C2=O)cc1CN1CCOCC1	–	–	8.0	–	·	–	–
CN1C(=O)c2cc(NC(=O)c3cccc(C(F)(F)F)c3)ccc2OC[C@@H]2O[C@H](CC(=O)O)CC[C@@H]21	·	·	·	·	–	·	·
Cn1cccc1/C=N/NC(=O)c1cccnc1	–	–	8.3	–	–	–	–
CC1CCCN(C(=O)COC(=O)c2ccc3[nH]c4c(c3c2)CCCC4)C1 (configuration not stated)	–	–	8.1	–	·	–	–
COc1ccc(S(=O)(=O)Nc2ccc3c(c2)C(=O)N(C)C[C@@H](OC)[C@H](C)CN(Cc2cc(F)ccc2F)[C@H](C)CO3)cc1	·	·	·	·	–	·	·
Cc1ccc(CNC(=O)C2=NNC(=O)CC2)cc1	–	–	12	–	·	–	7.9
Cc1nc2c(C(=O)NCCC(C)C)c[nH]n2c(=O)c1Cl	–	–	9.5	–	·	–	–
CC(C)NC(=O)N(C)C[C@H]1OCCCC[C@@H](C)Oc2ccc(NS(=O)(=O)c3ccc(F)cc3)cc2C(=O)N([C@@H](C)CO)C[C@H]1C	·	·	·	·	–	·	·
COC(=O)c1ccc(C2c3[nH]c4ccccc4c3C[C@H]3C(=O)N(C)CC(=O)N23)cc1 (some centres not stated)	–	–	–	–	–	·	·
O=C(N/N=C/c1ccc(Br)s1)c1ccccn1	–	–	11	–	·	14	9.0
Cc1nc2nc(C)c(NS(=O)(=O)c3ccc4c(c3)CCCC4)c(=O)n2[nH]1	–	–	8.9	–	–	–	–
COc1ccc2c(c1)c1nc3n(c(=O)c1n2CC(=O)Nc1ccccc1)CCCS3	–	–	11	–	–	–	–
SMILES	Gli-Sufu antag	697 NFkB inh	SMARCA2 activ	Jurkat NFkB inh	esBAF inh	SMARCA2 conf	GAL4-VP16 Luc
O=C(N[C@H]1CC[C@@H](CC(=O)N2CCOCC2)O[C@H]1CO)c1cccc(F)c1	·	·	·	·	–	·	·
c1ccc(-c2csc(CN3CCCCC3)n2)cc1	–	·	14	·	–	8.1	15
Cc1ccc2nc(NC(=O)COC(=O)c3ccco3)sc2c1	–	–	9.8	–	·	–	–
COc1ccc(/C=N/NC(=O)OC(C)(C)C)cc1OC	–	–	8.4	–	·	–	–
N#CC(c1ccccc1)c1ccc2c(C(F)(F)F)cc(C(F)(F)F)nc2n1 (configuration not stated)	–	–	–	–	·	·	·
C[C@H]1CN([C@@H](C)CO)C(=O)c2cc(NS(=O)(=O)c3ccc(Cl)cc3)ccc2O[C@H]1CN(C)S(=O)(=O)c1cccs1	·	·	·	·	–	·	·
COc1cc(NC(=O)C2CCN(S(=O)(=O)c3ccc(N4CCCC4=O)cc3)CC2)cc(OC)c1	–	–	–	–	–	·	·
COc1ccc(C(=O)Nc2ccc3c(c2)OCCO3)c(OC)c1	·	·	14	·	–	–	14
CC[C@H](C)C(=O)O[C@H]1CCC=C2C=C[C@H](C)[C@H](CC[C@@H]3C[C@@H](O)CC(=O)O3)[C@H]21	–	–	11	–	–	–	–
COc1cccc(C(=O)Nc2ccc(NC(=O)C(C)C)nc2)c1	–	–	8.5	–	–	–	–
CC(CCc1ccccc1)NC(=O)CN1CCN(c2ccccc2)CC1 (configuration not stated)	–	–	8.7	–	–	–	–
Cc1nc(N(C)C)c2sc(=S)n(Cc3ccccc3)c2n1	–	–	8.8	–	·	–	–
CC1=CC(C)=Nc2ccc(C)cc2N1	–	–	8.8!	–	–	–	11
O=C(NN1CCOCC1)c1ccc(Cl)c([N+](=O)[O-])c1	–	–	10	–	–	–	–
COCCNC(=O)c1noc2c1CCc1cc(OC)ccc1-2	–	–	–	–	–	·	·
Cc1cccc(NC(=O)CSc2ncnc3sc(C)c(C)c23)n1	–	–	–	–	–	·	·
C[C@H]1CN([C@@H](C)CO)S(=O)(=O)c2ccc(-c3ccc(F)cc3)cc2O[C@H]1CN(C)CC1CC1	·	·	·	·	–	·	·
CNC[C@H]1OCCCC[C@@H](C)Oc2ccc(NC(=O)Nc3ccc(C(F)(F)F)cc3)cc2C(=O)N([C@H](C)CO)C[C@@H]1C	·	·	·	·	–	·	·
COc1cccc(C(=O)NC(=S)Nc2ccc(N3CCCC3)cc2)c1	–	–	–	–	–	·	·
CN(C)/C=N/c1nc2ccc3c(c2s1)CCCC3	–	–	15	–	?	18	13
CCC/C(=N\NC(=O)C1CC1)c1ccccc1	–	–	8.1	–	·	–	–
Cc1ccc(C)c(C(=O)Cn2ncc(Cl)c(Cl)c2=O)c1	–	–	30	–	·	–	–
CCC(=O)N1[C@@H]2c3ccc(C4=CCCCC4)c(=O)n3C[C@@H]2[C@@H](CO)[C@@H]1C(=O)NC1CCC1	·	·	·	·	–	·	·
CC=Cc1ccc2n(c1=O)C[C@H]1[C@H](CO)[C@@H](C(=O)NCc3ccccc3)[C@@H]2N1CC (mixture of isomers)	·	·	·	·	–	·	·
Nc1nc(Nc2ccccc2)sc1C(=O)c1ccccc1	–	–	11	–	·	12	8.1
COCC(=O)N(C)C[C@H]1Oc2ncc(-c3ccc(F)cc3)cc2C(=O)N([C@H](C)CO)C[C@H]1C	·	·	·	·	–	·	·
C=CCOC(=O)c1sc(NC(=O)c2ccco2)nc1C	–	–	8.0	–	–	18	6.7
COc1ccc2nc(-c3ccco3)c(-c3ccco3)nc2c1	–	–	11	–	–	–	9.2
Cc1ccc(O)c(C(=O)CC(=O)c2ccc(Cl)cc2)c1	–	·	–	·	–	·	·
CN1CCN(C(=O)C[C@@H]2CC[C@@H]3[C@H](COC[C@@H](O)CN3Cc3ccc4c(c3)OCO4)O2)CC1	·	·	·	·	–	·	·

Assay outcomes deposited in PubChem BioAssay by several laboratories.
